Laboratory results reported in paper PMC7819943, “Rice protein-binding microarrays: a tool to detect cis-acting elements near promoter regions in rice”.
Over roughly 39,000 sequences, “fluorescence intensity (a.u.)” has its median near 4,300; the highest 2% begin near 39,000. For the sample, the highest values were picked, then their nearest neighbours and some sequences at random.

molecular target: T1, OsSMF1 (Oryza sativa, UniProt Q6ZLB0 1-436); assay: protein-binding microarray (RPBM); PBS, 2% BSA, 51.3 ng/ul salmon testes DNA, 50 uM zinc acetate, 200 nM TF, 25 C, 1 h; high values mean tight binding; conditions: protein: recombinant; tags: N-terminal polyhistidine and DsRed monomer fusion (pET32a); chain copies: 2; label: CyDye5-dUTP incorporated in the synthesized complementary strand; 3' TTTTT single-stranded linker to array surface; dsDNA, one strand shown
T1 sequence: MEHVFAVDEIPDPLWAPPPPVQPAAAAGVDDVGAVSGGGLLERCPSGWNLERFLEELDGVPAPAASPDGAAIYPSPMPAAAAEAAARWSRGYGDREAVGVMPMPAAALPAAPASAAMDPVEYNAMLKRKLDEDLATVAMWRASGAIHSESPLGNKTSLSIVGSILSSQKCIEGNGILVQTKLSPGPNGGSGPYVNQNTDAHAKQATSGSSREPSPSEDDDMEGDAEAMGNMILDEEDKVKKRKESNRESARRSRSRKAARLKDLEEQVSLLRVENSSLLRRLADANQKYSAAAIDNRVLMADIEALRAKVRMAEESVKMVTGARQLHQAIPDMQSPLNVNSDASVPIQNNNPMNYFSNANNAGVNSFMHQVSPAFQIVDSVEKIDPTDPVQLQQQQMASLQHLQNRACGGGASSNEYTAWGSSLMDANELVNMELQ
Outline: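 The binding signal is fluorescence intensity per array feature (arbitrary units). Readings came from an Axon 4000B scanner after a washed, 2% BSA-blocked, double-stranded custom Agilent array had been incubated for 1 h at 25 °C with 200 nM protein and 50 µM zinc acetate. The protein was a Ni–NTA-purified transcription factor fused N-terminally to polyhistidine and DsRed, expressed in E. coli BL21-CodonPlus.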

Sequence	binding signal
ACCCATATAATTAAGGTGCCAATGCTGCTAATACTCTCTCCGGAGTCACCTAGTGCAG	46100 fluorescence intensity (a.u.)
GCGCACACACACACACAGATATATATATATATATATATATCGGAGTCACCTAGTGCAG	4200 fluorescence intensity (a.u.)
TCACTCAAATTTACAGTGCATTTTCTTGTAAGTTACAGTGCGGAGTCACCTAGTGCAG	4800 fluorescence intensity (a.u.)
AGCCTCTTCCATCTCGAGCCAGCTCATATTGATTATCCAACGGAGTCACCTAGTGCAG	4850 fluorescence intensity (a.u.)
TACTTAGCTAGCTAATCGCGTTGCTCTTTCTCGTACTATACGGAGTCACCTAGTGCAG	20400 fluorescence intensity (a.u.)
GAAACAAACACATCAGATGACGTTTGTTGAAATGCCTAACCGGAGTCACCTAGTGCAG	5000 fluorescence intensity (a.u.)
ATGTTTTCTAGACTAATATACTATTAATCTATCTTTTATCCGGAGTCACCTAGTGCAG	36400 fluorescence intensity (a.u.)
CAATAGACTTCAAGGAAGCATACCAATACCAGTAACCACACGGAGTCACCTAGTGCAG	40800 fluorescence intensity (a.u.)
ATTGACATGGAGTCATGGACACTCTCCCTGCCTCCTCCCTCGGAGTCACCTAGTGCAG	3370 fluorescence intensity (a.u.)
TTCAACGGCGCGTGCCGACGTGGCCGCTGCGGCGTGCGTGCGGAGTCACCTAGTGCAG	10300 fluorescence intensity (a.u.)
GGTTGCCATATTTGCTTGTTATGCCGATGTGGACAAGCTTCGGAGTCACCTAGTGCAG	5600 fluorescence intensity (a.u.)
ATTTGCGCTGATATATTATCTAACGTGACACGATTAATCCCGGAGTCACCTAGTGCAG	6030 fluorescence intensity (a.u.)
CTTGTCTAGTCCAGGACAACTGGGATGATTGAGCACCAGTCGGAGTCACCTAGTGCAG	3170 fluorescence intensity (a.u.)
ATTACATACTAATTACATATGTAAGTGAGGTGTAACTACTCGGAGTCACCTAGTGCAG	4160 fluorescence intensity (a.u.)
AATTTAACTCTTTCCCGCGTGGATGGCCGCATATATATGCCGGAGTCACCTAGTGCAG	3460 fluorescence intensity (a.u.)
AGTACTGGATGTGACACATCCTGGTACTACGAATCTGAACCGGAGTCACCTAGTGCAG	3910 fluorescence intensity (a.u.)
TATACACCACGTTTGCTGGCTTGGCTTCCTTCCACACTCCCGGAGTCACCTAGTGCAG	4000 fluorescence intensity (a.u.)
AGCTGTGCCAACGAGCCCTTAATTAGTTATTATCTCTTCTCGGAGTCACCTAGTGCAG	44600 fluorescence intensity (a.u.)
CTAGAGGAAGTGGGGAAGCCGACGACCCCACGTCTCGCCACGGAGTCACCTAGTGCAG	3940 fluorescence intensity (a.u.)
CCCGCGTCGCATTCAACGCCACGCACACCACTCCACTCCACGGAGTCACCTAGTGCAG	3470 fluorescence intensity (a.u.)
TTCCTGACTTCCTCCTCCCTTTCTTCTCTCGCCGCCGAGACGGAGTCACCTAGTGCAG	41400 fluorescence intensity (a.u.)
TGAAACGGAGGGAGTATTATTAATATCTTAAGATGGACGACGGAGTCACCTAGTGCAG	6690 fluorescence intensity (a.u.)

Sequence	binding signal
AACACACTAGTAATACGAATCTGAATATGGTACTAGGATACGGAGTCACCTAGTGCAG	64200 fluorescence intensity (a.u.)
CCCACCTGTGACTCAGCGAGCCGACTGCCACGTCAGACAACGGAGTCACCTAGTGCAG	34400 fluorescence intensity (a.u.)
TACATTATATTCAATTCTAACTTTCGGAAATATTATATAGCGGAGTCACCTAGTGCAG	26900 fluorescence intensity (a.u.)
CGGGAGGGGAGGGGAATGGATGTGGGGAGGAGAGAGACTGCGGAGTCACCTAGTGCAG	4600 fluorescence intensity (a.u.)
CGTCCCTTGGACGTCATCTTCTCCTCACGTGCATTGCCTCCGGAGTCACCTAGTGCAG	4360 fluorescence intensity (a.u.)
ATCATCTAGTTAAGACTGTTTGTATGCAACTATGCATGTACGGAGTCACCTAGTGCAG	31400 fluorescence intensity (a.u.)
ATCAGCTAAGGCCAATCGGTGGATTACACACATTGGGTTCCGGAGTCACCTAGTGCAG	47600 fluorescence intensity (a.u.)
CAAGTCCAAGAGCACCATAAGCTAGTGACACATAGAGCCCCGGAGTCACCTAGTGCAG	4140 fluorescence intensity (a.u.)
GAGAGAATCTTGGAACGATTAGTAGTACATAAAGTAGAATCGGAGTCACCTAGTGCAG	3650 fluorescence intensity (a.u.)
CAGATCGGCAGACCAGACCACGTGTACACCCAACACGAGGCGGAGTCACCTAGTGCAG	8390 fluorescence intensity (a.u.)
GGAATAAATTATTTATCATTGGACCTACATGTCATGGACACGGAGTCACCTAGTGCAG	3950 fluorescence intensity (a.u.)
CAGTTACGCGCCGTGCCTACCCGTGTATCACCGCGATGAGCGGAGTCACCTAGTGCAG	3270 fluorescence intensity (a.u.)
TGATTGTGACACTAGCACGACGCACTTTCCTCTATATACACGGAGTCACCTAGTGCAG	3630 fluorescence intensity (a.u.)
CGCGCTGTCTGCACCGCCGCCGCCGCCGCCGGCGGAACCCCGGAGTCACCTAGTGCAG	25200 fluorescence intensity (a.u.)
ATATTTAACAACGGATCAAATGATAGGAAAATAATTAATACGGAGTCACCTAGTGCAG	4700 fluorescence intensity (a.u.)
CCTCAGGCCGCCTCTCGTGCTGTACACGTAGGATAGCTACCGGAGTCACCTAGTGCAG	46200 fluorescence intensity (a.u.)
TGTCAGTTGGCGAGGGATGCACTGATGACTATGCTAGTGCCGGAGTCACCTAGTGCAG	4860 fluorescence intensity (a.u.)
ACACTCTCGATGTATAGATTCACCCACGAGATGATGTGGCCGGAGTCACCTAGTGCAG	6570 fluorescence intensity (a.u.)
TGGACCTGAACCGAACCACTAAGTAGTAGTACGTGTGAGGCGGAGTCACCTAGTGCAG	41100 fluorescence intensity (a.u.)
CCCCTTCATGCCAGCACGCTCCCCACATCCACCCACCACCCGGAGTCACCTAGTGCAG	3320 fluorescence intensity (a.u.)
GTGTCATTTCATTCACTGGTCGGCTATATCTGGGCATATGCGGAGTCACCTAGTGCAG	53800 fluorescence intensity (a.u.)
